# AMA1 RON2 block = disrupts binding of P. falciparum AMA1 to RON2; AlphaScreen AMA1-biotinylated RON2 peptide binding; Potency, µM (doses to about 58.2 µM), inactives show at the highest dose activity change, negative = inhibition, actives largely listed as inhibitors; 360,000 compounds, 0.2% hits;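 note: 0% = vehicle wells and -100% = peptide control; nearly all actives have a fitted effect of over 45% in size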
#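 AMA1 (3D7) with his tag at 25 nM final met compounds first, then biotinylated RON2 peptide at 25 nM; detection used donor plus acceptor beads, 10 µg/mL apiece, read by AlphaScreen after 30 min at room temperature.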
# LmPK inh = inhibitors of Leishmania mexicana pyruvate kinase. Q27686. purified LmPK, Kinase-Glo ATP luminescence, 1 h. Potency, µM (top dose mostly 57.5 µM), for the others: top-dose activity change, negative = inhibition, actives largely listed as inhibitors. 290,000 compounds, 0.37% hits
#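 0.1 nM LmPK, 0.5 mM PEP, 0.1 mM ADP; 50 mM imidazole pH 7.2, 7 mM MgCl2, 50 mM KCl; 1 h RT. Kinase-Glo luminescence readout, normalized to no-enzyme (full inhibition) and uninhibited wells.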
# AmpC inh no detg = blocks E. coli AmpC beta-lactamase in detergent-free assay. AmpC nitrocefin hydrolysis, absorbance 480 nm, 0.0001% Triton. Potency, µM (highest dose often 57.1 µM), for the others: at the top dose activity change, negative = inhibition, actives largely listed as inhibitors. 330,000 compounds, 0.52% hits. AID 485341;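 note: plate controls were no compound for no effect and no enzyme for full effect; nearly all actives have a fitted effect of over 20% in size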
#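 20 mM phosphate pH 7.0 + 0.01% (detergent screen) or 0.0001% Triton X-100; 5.3 nM AmpC reagent; cpd preinc 15 min RT; nitrocefin (800 uM stock) to start; A480 q20 s × 4 min; Activity was normalised to no-enzyme and no-compound control wells.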
# AmpC inh detg = inhibitors of E. coli AmpC beta-lactamase with detergent | Potency, µM (series often up to 114 µM), without a hit: at the highest dose activity change, negative = inhibition, most hits filed as inhibitors | AmpC hydrolysis of nitrocefin, absorbance 480 nm, 0.01% Triton | P00811 | AID 485294 | 370,000 compounds, 0.041% hits;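 note: 0% = no-compound wells and -100% = no-enzyme wells; nearly all actives have a fitted effect of over 25% in size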
#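 20 mM phosphate pH 7.0 + 0.01% (detergent screen) or 0.0001% Triton X-100; 5.3 nM AmpC reagent; cpd preinc 15 min RT; nitrocefin (800 uM stock) to start; A480 q20 s × 4 min; Activity was normalised to no-enzyme and no-compound control wells.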
# Giardia FBPA inh-1 = blocks Giardia fructose-bisphosphate aldolase activity; 290,000 compounds, 0.71% hits; purified Giardia FBPA; Potency, µM (titrated, usually from 59.6 µM), for inactives: top-dose activity, negative = inhibition, hits mostly inhibitors; AID 2451; note: nearly all actives have a fitted effect of over 55% in size
# Target sequence (A8B2U2 whole entry, looked up): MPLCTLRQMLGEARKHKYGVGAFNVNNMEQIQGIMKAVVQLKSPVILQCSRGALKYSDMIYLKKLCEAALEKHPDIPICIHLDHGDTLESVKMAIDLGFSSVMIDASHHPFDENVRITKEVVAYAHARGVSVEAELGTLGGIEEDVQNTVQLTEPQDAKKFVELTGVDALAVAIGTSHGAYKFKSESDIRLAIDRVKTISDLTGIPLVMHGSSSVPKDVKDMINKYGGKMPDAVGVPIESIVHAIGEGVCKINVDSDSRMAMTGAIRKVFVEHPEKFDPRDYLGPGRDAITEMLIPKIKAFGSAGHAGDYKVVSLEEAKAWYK
#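 Giardia FBPA (40 nM reagent) was preincubated 10 min at RT with compound (up to 57.5 uM final), then substrate plus GAPDH/TPI/NAD/arsenate coupling system with diaphorase/resazurin was added; resorufin fluorescence (525/598 nm) was read after 20 min.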
# Giardia growth = inhibitors of Giardia lamblia growth | shares compounds with Giardia FBPA inh-1 | Giardia lamblia trophozoite growth inhibition | Potency, µM (doses to about 57.5 µM), for inactives: at the top dose activity change, negative = inhibition, usual class: inhibitors | 1,500 compounds, 5% hits | AID 2785;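 note: trophozoites exposed to compound for 48 h at 37 °C; nearly all actives have a fitted effect of over 70% in size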
# Mammal cell tox = toxic to mammalian cells in Giardia aldolase counter-screen | mammalian cell viability counter-screen, qHTS | shares compounds with Giardia FBPA inh-1 | Potency, µM (doses to about 57.5 µM), without a hit: at the highest dose viability change, negative = toxicity, hits mostly inhibitors | 1,500 compounds, 4% hits;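 note: Chinese hamster ovary cells used as mammalian cytotoxicity surrogate; viability measured as cellular ATP by luminescence; compound exposure lasted 48 h before reading; nearly all actives have a fitted effect of over 60% in size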
# Giardia FBPA inh-2 = confirmation of Giardia fructose-bisphosphate aldolase inhibitors | shares compounds with Giardia FBPA inh-1 | purified Giardia aldolase enzyme activity, qHTS | Potency, µM (doses to about 57.5 µM), inactives show at the top dose activity change, negative = inhibition, actives largely listed as inhibitors | 1,500 compounds, 5% hits | AID 2787; note: nearly all actives have a fitted effect of over 45% in size
# Rabbit aldolase = blocks rabbit muscle aldolase in Giardia aldolase selectivity test | Rabbit muscle FBPA enzyme inhibition, selectivity counter-screen | Potency, µM (top dose mostly 57.5 µM), for the others: at the top dose activity, negative = inhibition, most hits filed as inhibitors | shares compounds with Giardia FBPA inh-1 | 1,500 compounds, 4% hits; note: nearly all actives have a fitted effect of over 60% in size
# Target sequence (P00883 whole entry, looked up): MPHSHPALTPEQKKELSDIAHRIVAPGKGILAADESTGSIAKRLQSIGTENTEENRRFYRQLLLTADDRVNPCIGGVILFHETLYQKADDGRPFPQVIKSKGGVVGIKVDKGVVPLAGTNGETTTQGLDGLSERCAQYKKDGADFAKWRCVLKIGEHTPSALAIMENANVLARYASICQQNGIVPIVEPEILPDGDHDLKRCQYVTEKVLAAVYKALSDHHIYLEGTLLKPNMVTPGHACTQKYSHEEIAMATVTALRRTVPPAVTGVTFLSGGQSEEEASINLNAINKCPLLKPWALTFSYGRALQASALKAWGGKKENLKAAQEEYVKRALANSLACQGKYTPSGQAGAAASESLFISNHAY
# GAPDH counter = counter-screen for Giardia aldolase inhibitors: GAPDH coupling enzyme | shares compounds with Giardia FBPA inh-1 | Potency, µM (highest dose often 57.5 µM), inactives show at the top dose activity change, negative = inhibition, usual class: inhibitors | 1,500 compounds, 6% hits | GAPDH coupling enzyme counterscreen, biochemical, qHTS; note: nearly all actives have a fitted effect of over 55% in size
# Numbers without * were called inactive; u = inconclusive; x = not tested or not shown; ! = not confirmed by another sample; [ ] = another dose, or the depositor's remark. An excerpt weighted towards active compounds, which were near 1.3% of everything screened. Calls come from the whole dose curve; as a rule, active = well fitted curve in the direction sought with a large enough effect; inconclusive = small, poorly fitted or top-dose-only effect, or another doubt; inactive = no such curve, though single readings can be large; an effect the other way counts as inactive or inconclusive. Unless noted, % is set by controls: 0 for no effect and ±100 for the full control effect; potency is the fitted concentration of half-maximal effect.
SMILES,AMA1 RON2 block,LmPK inh,AmpC inh no detg,AmpC inh detg,Giardia FBPA inh-1,Giardia growth,Mammal cell tox,Giardia FBPA inh-2,Rabbit aldolase,GAPDH counter
Cc1c(C(=O)Nc2ccc(S(=O)(=O)N3CCOCC3)cc2)cccc1[N+](=O)[O-],-1%,4%,-14%,u,1%,x,x,x,x,x
CCOc1ccc(S(=O)(=O)N(C)c2ccc(OCC(=O)Nc3nccs3)cc2)cc1,60%,3%,-39%,-3%,-1%,x,x,x,x,x
CC(=O)C(C(C)=O)c1c(Cl)c(O)c(O)c2c(C(=O)c3ccccc3)coc12,64%,11µM*,-34%,-15%,18µM*,-12%,-16%,u,-24%,-12%
O=C(NN1C(=O)/C(=C/c2ccc(O)c(O)c2)SC1=S)c1ccccc1,u,-17%,-40%,-10%,14µM*,-4%,-9%,-20%,-25%,0%
CCOC(=O)c1ccc(NC(=O)CCCc2nc(-c3cc(OC)c(OC)c(OC)c3)no2)cc1,x,x,x,-1%,x,x,x,x,x,x
S=C(Nc1ccccc1)Nc1nccs1,66%,-4%,-35%,6%,0.63µM*!,-27%[38.3 µM],20µM*,-4%,-8%,-6%
O=C(c1ccccc1Cl)N(Cc1ccco1)c1ccccn1,x,x,x,-3%,x,x,x,x,x,x
CC(C)N(Cc1cn(C)nc1-c1cccc(Cl)c1)Cc1nccn1C,8%,2%,106%,3%,3%,x,x,x,x,x
Cc1cc(C)cc(OC(C)C(=O)Nc2nonc2-c2ccc(Br)cc2)c1 (configuration not stated),x,x,x,25%,x,x,x,x,x,x
O=C(CSc1cccc[n+]1[O-])Nc1ccccc1Oc1ccccc1,24%,-2%,-10%,3%,6.3µM*,8%[38.3 µM],20µM*,-20%,-5%,-9%
Oc1ccc(/C=N/N=C(c2ccccc2)c2ccccc2)c(O)c1O,7%,2%,-43%,0%,5.6µM*,15%[10.4 µM],-11%,10µM*,u,u
NC(=O)C1(N2CCCCC2)CCN(C(=S)Nc2ccc(S(N)(=O)=O)cc2)CC1,2%,2%,-16%,2%,7.9µM*,87%,-3%,-23%,-15%,-20%
NC(=O)c1sc2nc3c(c(-c4ccco4)c2c1N)CCC3,0%,-9%,-33%,u,u,x,x,x,x,x
C=CCc1ccc(OCCOc2cccc3ccc(C)nc23)c(OC)c1,-27%,-6%,125%,9%,11µM*,u,-19%,-22%,-13%,-9%
Cc1[nH]n(-c2ccccc2)c(=O)c1N=Nc1cccc([N+](=O)[O-])c1,11%,5%,-25%,u,8.9µM*,-37%[38.3 µM],5%,5%,9%,-3%
Cn1ccnc1SC(C(=O)O)c1ccccc1 (configuration not stated),-15%,-4%,-16%,u,14µM*,u,20%,5%,6%,3%
COc1ccc(NC(=O)c2ccco2)cc1NC(=O)c1cc(Br)ccc1Cl,x,x,x,-6%,x,x,x,x,x,x
S=C1SCCCN1Cc1ccc(Cl)cc1,1%,x,x,x,x,x,x,x,x,x
COc1ccc(-n2c(Cc3cccn3C)nnc2SCC(=O)N2CCOCC2)cc1,-2%,4%,62%,u,1%,x,x,x,x,x
CC(C)(C)c1ccc(C(=O)NC(=O)CSc2n[nH]c(N)n2)cc1,25%,x,-22%,0%,x,x,x,x,x,x
CN(C)CCn1c(NCc2ccc3c(c2)OCO3)nc2ccccc21,0%,-1%,-13%,-11%,28µM*,u,-14%,5%,6%,9%
COc1cccc(OCc2cc(C(=O)N3CCN(C)C(c4ccccc4)C3)no2)c1 (configuration not stated),0%,-2%,143%,-3%,x,x,x,x,x,x
COc1ccc(NC(=O)C(NCC(C)C)c2ccccc2)cc1Cl (configuration not stated),-17%,-1%,-23%,2%,14µM*,u,2%,8%,20%,2%
Cc1cc2ncc(-c3ccccc3)nc2cc1C,-3%,-30%,-5%,-1%,8%,x,x,x,x,x
CCOC(=O)/C(=C\c1ccccc1)C(=O)CCN1CCOCC1,4%,x,x,x,x,x,x,x,x,x
SMILES,AMA1 RON2 block,LmPK inh,AmpC inh no detg,AmpC inh detg,Giardia FBPA inh-1,Giardia growth,Mammal cell tox,Giardia FBPA inh-2,Rabbit aldolase,GAPDH counter
CN(CCC#N)C(=S)NC(=O)c1ccc(S(=O)(=O)N2CCOCC2)cc1,97%,3%,-5%,-16%,16µM*,8%,-1%,6%,9%,15%
Cc1ccnc2nc(C(=O)Nc3nc(-c4ccccn4)cs3)nn12,-89%,-2%,-2%,0%,16µM*,u,-7%,6%,-17%,-8%
CCOC(=O)C(C(=O)OCC)c1cc(Br)c2noc3c2c1C(=O)c1ccccc1-3,-23%,-14%,-31%,4%,0.35µM*,-18%,u,u,u,u
OC(c1ccccc1)c1ccncc1 (configuration not stated),10%,x,-13%,2%,x,x,x,x,x,x
CCOc1ccc(/C=N/NC(=O)c2[nH]c3ccc(C)cc3c2C)cc1,-5%,0%,-30%,2%,0%,x,x,x,x,x
COCCn1c(SCC(=O)N(C)c2ccccc2)nc2c([nH]c3ccccc32)c1=O,6%,3%,6%,-9%,2%,x,x,x,x,x
COC(=O)c1ccc(N2C(=O)Cc3cc(OC)c(OC)cc3C2c2ccc(F)cc2)cc1 (configuration not stated),x,x,x,4%,x,x,x,x,x,x
Cc1ccccc1-c1noc(-c2ccccc2OCC(=O)Nc2cccc([N+](=O)[O-])c2)n1,x,x,x,8%,x,x,x,x,x,x
Cc1ccc(NC(=O)NN2CCN(C)CC2)cc1C,0%,9%,-20%,0%,3%,x,x,x,x,x
CC(C)n1c(=S)[nH]c2c1c(=O)[nH]c(=O)n2C,-11%,-22%,-2%,0%,16µM*,-7%[10.4 µM],-6%,-3%,-18%,6%
COC(=O)c1c(NC(=O)Cc2ccccc2)sc2c1CCN(C(C)C)C2,2%,-3%,24%,-11%,11µM*,17%,-3%,2%,5%,9%
CC(=O)OCC1=C(C(=O)O)N2C(=O)[C@@H](NC(=O)Cc3ccccc3)[C@H]2SC1,34%,x,x,x,x,x,x,x,x,x
